Results on nine molecules are retold here after PubChem BioAssay (NCI).

Each structure is given as a SMILES string. About 83,000 compounds went through this panel and 20% of them were active in at least one assay; those are over-represented in the sample as a whole.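 How to read the values: 0–100, growth inhibition (40 = 60% inhibited); 0, no net growth; -100 to 0, cell death (-40 = 40% of starting cells died; -100 = all dead).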 A number with no mark means an inactive call. The source made the active and inactive calls. The calls were made as follows: active = growth percent below 10; inactive = the rest.

Common to all, as to experiment: NCI-60 one-dose screen, 48 h (100 = growth as untreated, 0 = no growth, -100 = all killed)
Common to all, as to settings: 10 µM unless noted

The test system of experiment [1] is HT29 colon.
Experiment [2] deals with SNB-75 CNS.
For experiment [3], the system named is SNB-19 CNS.
Experiment [4] concerns PC-3 prostate.
Experiment [5] concerns SK-MEL-5 melanoma.
Experiment [6] has as its system UACC-62 melanoma.
Experiment [7] concerns SK-MEL-28 melanoma.
The subject of experiment [8] is SN12C renal.
Experiment [9] deals with UO-31 renal.
Experiment [10] relates to TK-10 renal.
Experiment [11] deals with ACHN renal.
Experiment [12] deals with CAKI-1 renal.
Experiment [13] concerns A498 renal.
Experiment [14] deals with CCRF-CEM leukemia.
In experiment [15] the test system is MOLT-4 leukemia.
Experiment [16] has as its system LOX IMVI melanoma.
The test system of experiment [17] is SK-MEL-2 melanoma.
For experiment [18], the system named is EKVX NSCLC.
Experiment [19] deals with SR leukemia.

Regarding `O=C(/C=C/c1ccc(O)c(O)c1)N1CCN(c2ccc(Cl)cc2)CC1`, the growth was 80.1% in experiment [1]; 72.1% in [2]; 73.9% in experiment [3]; 61.7% in experiment [4]; 54.5% in experiment [5]; 81.3% in experiment [6]. In addition, the growth was 81% in experiment [7]; 69.8% in experiment [8]; 24.5% in experiment [9]; 49% in experiment [10]; 48.1% in [11]; 50.5% in [12]. Also, the growth was 72.1% in [13], 32.6% in experiment [14] and 27.3% in experiment [15].

Regarding `ClC1=C(Cl)C(Cl)=C(Cl)C1=Cc1ccc(Cl)cc1`, the growth was -30.1% (active) in experiment [1]; 97.5% in [2]; 76.4% in experiment [3]; -36.1% (active) in experiment [4]; 100% in experiment [5]; 58.6% in [6]. The growth in experiment [16] was -85.5% (active); in [7], 116%; in experiment [17], 99.7%; in [18] it was -22.6% (active); in [8] it was 47.2%; in experiment [9], -56.9% (active). The growth is 8.54% (active) in experiment [10]; 29% in experiment [11]; -63.5% (active) in experiment [12]; 27.2% in experiment [13]; 0.492% (active) in [15]; -14.1% (active) in experiment [19].

Regarding `CCCCC(C#N)C(N)=O` (stereo not given), the growth in experiment [1] is 101%; in experiment [2], 95.6%; in experiment [3], 107%; in experiment [4] it was 88.2%; in experiment [5] it was 107%; in experiment [6], 102%. Besides, the growth was 98.4% in experiment [16]; 107% in [7]; 101% in [17]; 132% in [18]; 101% in experiment [8]; 87.8% in experiment [9]. The growth in [10] was 107%; in [11] it was 110%; in [13] it was 122%; in experiment [14], 95.8%; in experiment [15], 90.2%; in experiment [19], 93.8%.

Regarding `O=C(O)c1ccc(NC(=O)c2cccc(Nc3ccnc(C(F)(F)F)c3)c2)cc1`, the growth was 106% in experiment [1]; 105% in experiment [2]; 106% in [3]; 105% in [4]; 101% in [5]; 108% in [6]. In addition, the growth was 110% in [7]; 106% in experiment [8]; 82% in experiment [9]; 97.8% in experiment [10]; 103% in experiment [11]; 95.1% in experiment [12]. The growth was 106% in experiment [13], 94.8% in experiment [14] and 93.4% in experiment [15].

Take `Cn1cc(-c2csc(-c3cn(C)c4ncccc34)n2)c2cc(F)cnc21`: the growth in experiment [1] is 69.8%; in experiment [2], 75.2%; in experiment [3] it was 83.3%; in experiment [4], 65%; in [5], 60.6%; in experiment [6] it was 65.3%. The growth was 72.4% in experiment [16]; 83.8% in experiment [7]; 98.7% in [17]; 77.7% in [18]; 88.9% in experiment [8]; 99.1% in experiment [9]. Further, the growth was 104% in experiment [10]; 94.4% in experiment [11]; 66% in [12]; 72.9% in experiment [13]; 80.1% in experiment [15].

For the molecule `C[C@]12CC[C@@H]3c4ccc(O)c([N+](=O)[O-])c4CC[C@H]3[C@@H]1CC[C@@H]2NS(=O)(=O)c1cccc(Br)c1`, the growth in [1] was 68.1%; in [2], 47.2%; in experiment [3] it was 50.6%; in experiment [4], 15.9%; in [5], 25.6%; in experiment [6] it was 35.4%. In addition, the growth in experiment [7] was 49.6%; in [8] it was 21.4%; in experiment [9], 3.61% (active); in experiment [10] it was 42.8%; in experiment [11] it was 24.4%; in experiment [12] it was 17.8%. Also, the growth in experiment [13] was 54.2%; in experiment [15] it was 18.2%; in experiment [19], -12.1% (active).

Take `COC(=O)[C@]12CC[C@@H](C)[C@H](C)[C@@H]1C1=CC[C@@H]3[C@@]4(C)C[C@@H](OC(=O)c5ccco5)[C@H](O)[C@@](C)(CO)[C@@H]4[C@H](O)C[C@@]3(C)[C@]1(C)CC2`: the growth in [1] was -92.8% (active); in [2] it was -84.4% (active); in [3], -71% (active); in experiment [4], -100% (active); in experiment [5] it was -99.9% (active); in [16] it was -99.4% (active). In addition, the growth in [7] was -84.6% (active); in [17], -77.7% (active); in [18], -91.9% (active); in experiment [8], -77.2% (active); in [9], -89.6% (active); in experiment [10] it was -87.9% (active). Further, the growth in experiment [11] was -95% (active); in [12], -98.3% (active); in experiment [13], -94.5% (active); in experiment [14] it was -87.3% (active); in experiment [15], -75.5% (active); in experiment [19] it was -91% (active).

With `CCC(CCC(C)C1CCC2C3CC=C4CC(O)CCC4(C)C3CCC12C)C(C)C` (stereo not given) (tested in a mixture with another compound), the growth in experiment [1] was 98.9%; in experiment [2] it was 119%; in experiment [3], 98.6%; in [4], 45.8%; in experiment [5], 96%; in experiment [6], 95%. Besides, the growth in experiment [16] is 99.1%; in experiment [7], 91.7%; in experiment [17], 24.3%; in experiment [18], 115%; in experiment [8] it was 84.4%; in [9], 93.6%. The growth in experiment [10] is 139%; in [11] it was 88%; in experiment [12] it was 108%; in experiment [13] it was 104%; in experiment [14], 60%; in experiment [15] it was 70.6%. The growth in experiment [19] was 101%.

For the molecule `C[C@]12CC[C@@H]3c4ccc(O)cc4CC[C@H]3[C@@H]1CC[C@@H]2NS(=O)(=O)c1cccc(Br)c1`, the growth in [1] is 61.6%; in experiment [2] it was 72.7%; in [3] it was 95.2%; in experiment [4] it was 38.7%; in experiment [5], 61.3%; in experiment [6], 70%. For the same molecule, the growth in experiment [7] is 88.3%; in [8] it was 69.8%; in experiment [9], 36.3%; in experiment [10] it was 75.4%; in [11] it was 58.9%; in [12], 62.9%. Moreover, the results for the growth in [13], in [15] and in experiment [19] were 65%, 36.3% and 27.1%, respectively.
